Reference: PubChem BioAssay (EPA / NIEHS)
Results filed as inconclusive are left out. Activity calls are given as the source filed them. How the source made its calls, unless noted: active means hit-call score of the fitted dose curve at least 0.9, where 1 is the maximum; inactive means score below 0.9.

How the values were obtained:
[1] = read-out: urokinase plasminogen activator (uPA), PLAU (gene 5328); test: BSK_KF3CT_uPA: BioMAP Diversity Plus: KF3CT Assay for urokinase plasminogen activator (uPA) Biomarker Activity (AID 2283075); details: primary human keratinocytes with fibroblasts; actives raise or lower the signal
Summary of the method: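 Primary human keratinocyte/foreskin fibroblast co-culture exposed to chemical; uPA measured by ELISA at 24 h. Bidirectional fit versus DMSO, with parallel SRB total-protein staining for cytotoxicity.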

CD40, CD40 (gene 958) [2] = test: BSK_LPS_CD40: BioMAP Diversity Plus: LPS Assay for CD40 Biomarker Activity (AID 2283076); details: primary human HUVEC with PBMC; actives raise or lower the signal
Summary of the method: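 HUVEC plus PBMC co-culture stimulated with LPS; CD40 quantified by ELISA 24 h after compound dosing. Fitting was bidirectional relative to DMSO. SRB staining of parallel cultures flagged overt cytotoxicity.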

[3] = read-out: E-selectin (Homo sapiens) (UniProt P16581); test: BSK_LPS_Eselectin: BioMAP Diversity Plus: LPS Assay for Eselectin Biomarker Activity (AID 2283077); details: primary human HUVEC with PBMC; actives raise or lower the signal
Summary of the method: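 Human umbilical vein endothelial cells co-cultured with PBMC under LPS stimulation; cell-surface E-selectin measured by ELISA 24 h after dosing. Change in either direction versus DMSO, with SRB total-protein staining in parallel cultures for cytotoxicity.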

[4] = read-out: Interleukin-8 (IL8), CXCL8 (gene 3576); test: BSK_LPS_IL8: BioMAP Diversity Plus: LPS Assay for Interleukin-8 (IL8) Biomarker Activity (AID 2283078); details: primary human HUVEC with PBMC; actives raise or lower the signal
Summary of the method: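 Human umbilical vein endothelial cells co-cultured with PBMC, LPS-stimulated, exposed to compound for 24 h. IL-8 quantified by ELISA; fitted in both directions against DMSO, with SRB total-protein staining of parallel cultures for cytotoxicity.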

[5] = BSK_LPS_SRB: Viability Assessment in the BioMAP Diversity Plus: LPS Assay (AID 2283079); details: primary human HUVEC with PBMC;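 further: total protein by sulforhodamine B absorbance as a cytotoxicity measure; measured one day after compound addition; fitted in both directions against DMSO so loss or gain of signal counts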
Summary of the method: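 Co-culture of human umbilical vein endothelial cells and PBMC, read 24 h after dosing. Total protein by 0.1% SRB staining after 10% TCA fixation, absorbance at 560 nm; bidirectional fit against DMSO.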

[6] = read-out: Interleukin-1 alpha (IL1a), IL1A (gene 3552); test: BSK_LPS_IL1a: BioMAP Diversity Plus: LPS Assay for Interleukin-1 alpha (IL1a) Biomarker Activity (AID 2283080); details: primary human HUVEC with PBMC; actives raise or lower the signal
Summary of the method: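 Human umbilical vein endothelial cells co-cultured with PBMC and stimulated with LPS; IL-1a measured by ELISA 24 h after dosing. Bidirectional fitting against DMSO; cytotoxicity checked by SRB staining in parallel cultures.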

[7] = read-out: Monocyte Chemoattractant Protein-1 (MCP1), CCL2 (gene 6347); test: BSK_LPS_MCP1: BioMAP Diversity Plus: LPS Assay for Monocyte Chemoattractant Protein-1 (MCP1) Biomarker Activity (AID 2283081); details: primary human HUVEC with PBMC; actives raise or lower the signal
Summary of the method: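 Human umbilical vein endothelial cells co-cultured with PBMC, LPS-stimulated; secreted MCP-1 measured by ELISA 24 h after compound addition. Bidirectional curve fitting against DMSO baseline; SRB total-protein staining in parallel cultures for cytotoxicity.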

[8] = BSK_LPS_PGE2: BioMAP Diversity Plus: LPS Assay for Prostaglandin E2 (PGE2) Biomarker Activity (AID 2283082); details: primary human HUVEC with PBMC; actives raise or lower the signal
Summary of the method: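 Endpoint derived from bidirectional curve fitting versus DMSO of ELISA-measured PGE2 in LPS-stimulated human primary vascular co-culture (HUVEC with PBMC) harvested at 24 h.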

[9] = read-out: Macrophage colony-stimulating factor (MCSF), CSF1 (gene 1435); test: BSK_LPS_MCSF: BioMAP Diversity Plus: LPS Assay for Macrophage colony-stimulating factor (MCSF) Biomarker Activity (AID 2283083); details: primary human HUVEC with PBMC; actives raise or lower the signal
Summary of the method: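 HUVEC–PBMC co-culture, M-CSF measured by ELISA 24 h after chemical dosing. Fitted in both directions relative to DMSO as negative control; overt cytotoxicity assessed by SRB total-protein staining in parallel cultures.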

[10] = read-out: Tissue Factor, F3 (gene 2152); test: BSK_LPS_TissueFactor: BioMAP Diversity Plus: LPS Assay for Tissue Factor Biomarker Activity (AID 2283084); details: primary human HUVEC with PBMC; actives raise or lower the signal
Summary of the method: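 Human umbilical vein endothelial cells co-cultured with PBMC were dosed with compound. Cell-surface CD142 was measured by ELISA 24 h later. Activity was fitted bidirectionally against DMSO, with SRB total-protein staining in parallel cultures for cytotoxicity.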

[11] = read-out: Tumor necrosis factor (Homo sapiens) (UniProt P01375); test: BSK_LPS_TNFa: BioMAP Diversity Plus: LPS Assay for Tumour Necrosis Factor alpha (TNFa) Biomarker Activity (AID 2283085); details: primary human HUVEC with PBMC; actives raise or lower the signal
Summary of the method: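 Primary human vascular co-culture of HUVEC and PBMC; TNFa ELISA 24 h after treatment, analysed as increase or decrease relative to DMSO control.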

[12] = read-out: Vascular cell adhesion molecule 1 (VCAM1), VCAM1 (gene 7412); test: BSK_LPS_VCAM1: BioMAP Diversity Plus: LPS Assay for Vascular cell adhesion molecule 1 (VCAM1) Biomarker Activity (AID 2283086); details: primary human HUVEC with PBMC; actives raise or lower the signal
Summary of the method: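 Primary human vascular co-culture (umbilical vein endothelium plus PBMC) stimulated with LPS received chemical; 24 h later VCAM-1 was read by ELISA. Overt cytotoxicity was assessed by sulforhodamine B staining of parallel cultures at the same time point.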

CD38, CD38 (gene 952) = test: BSK_SAg_CD38: BioMAP Diversity Plus: SAg Assay for CD38 Biomarker Activity (AID 2283087); details: primary human HUVEC with PBMC; actives raise or lower the signal
Summary of the method: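 Fluorescence ELISA of cell-surface CD38 served as the read-out, with either increase or decrease fitted against DMSO controls. Cells were a human umbilical vein endothelium plus PBMC co-culture under SEB/TSST-1 stimulation, measured 24 h after dosing.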

CD40, CD40 (gene 958) [13] = test: BSK_SAg_CD40: BioMAP Diversity Plus: SAg Assay for CD40 Biomarker Activity (AID 2283088); details: primary human HUVEC with PBMC; actives raise or lower the signal
Summary of the method: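 HUVEC plus PBMC co-culture, superantigen-activated, with CD40 read by ELISA 24 h after dosing. Curves fitted in both directions against DMSO. Overt cytotoxicity checked by parallel SRB total-protein staining.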

CD69, CD69 (gene 969) = test: BSK_SAg_CD69: BioMAP Diversity Plus: SAg Assay for CD69 Biomarker Activity (AID 2283089); details: primary human HUVEC with PBMC; actives raise or lower the signal
Summary of the method: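 ELISA, fluorescence read-out: CD69 on human umbilical vein endothelial cell + PBMC co-culture, 24 h post-dosing. Gain or loss of signal fitted bidirectionally against DMSO baseline.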

[14] = read-out: Monocyte Chemoattractant Protein-1 (MCP1), CCL2 (gene 6347); test: BSK_SAg_MCP1: BioMAP Diversity Plus: SAg Assay for Monocyte Chemoattractant Protein-1 (MCP1) Biomarker Activity (AID 2283090); details: primary human HUVEC with PBMC; actives raise or lower the signal
Summary of the method: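 MCP-1 levels in the endothelial–PBMC SAg co-culture were quantified by ELISA at 24 h post-dosing; both increases and decreases versus DMSO scored. Cytotoxicity monitored by SRB total protein in parallel cultures.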

[15] = read-out: E-selectin (Homo sapiens) (UniProt P16581); test: BSK_SAg_Eselectin: BioMAP Diversity Plus: SAg Assay for Eselectin Biomarker Activity (AID 2283091); details: primary human HUVEC with PBMC; actives raise or lower the signal
Summary of the method: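 Human umbilical vein endothelial cells co-cultured with peripheral blood mononuclear cells, SAg system. E-selectin is measured by ELISA 24 h after dosing and fitted bidirectionally against DMSO. Cytotoxicity is checked by SRB staining of parallel cultures.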

[16] = read-out: Monokine induced gamma interferon (MIG), CXCL9 (gene 4283); test: BSK_SAg_MIG: BioMAP Diversity Plus: SAg Assay for Monokine induced gamma interferon (MIG) Biomarker Activity (AID 2283092); details: primary human HUVEC with PBMC; actives raise or lower the signal
Summary of the method: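 ELISA readout of MIG/CXCL9; primary human umbilical vein endothelial cells co-cultured with peripheral blood mononuclear cells; 24 h post-dose; gain/loss fit vs DMSO baseline.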

[17] = BSK_SAg_PBMCCytotoxicity: PBMC Cytotoxicity Assessment in the BioMAP Diversity Plus: SAg Assay (AID 2283093); details: primary human HUVEC with PBMC;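 further: PBMC viability measured as Alamar Blue reduction fluorescence at 546/580 nm; fitted both ways against DMSO so a hit may be loss or gain of signal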
Summary of the method: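 HUVEC/PBMC co-culture; PBMC exposed to chemical 1 h before SEB and TSST-1 activation (20 ng/mL each), incubated 90 h, then Alamar Blue 6 h, fluorescence 546/580 nm. Bidirectional fit versus DMSO baseline.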

[18] = read-out: Interleukin-8 (IL8), CXCL8 (gene 3576); test: BSK_SAg_IL8: BioMAP Diversity Plus: SAg Assay for Interleukin-8 (IL8) Biomarker Activity (AID 2283094); details: primary human HUVEC with PBMC; actives raise or lower the signal
Summary of the method: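 In this co-culture of human umbilical vein endothelium with peripheral blood mononuclear cells, IL-8 is assayed by ELISA at 24 h. DMSO serves as baseline for bidirectional curve fitting.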

[19] = BSK_SAg_Proliferation: Cell Proliferation Assessment in the BioMAP Diversity Plus: SAg Assay (AID 2283095); details: primary human HUVEC with PBMC;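 further: relative cell number as total protein by SRB absorbance in sub-confluent culture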
Summary of the method: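 Readout is SRB-stained protein (560 nm) in a primary human HUVEC and PBMC co-culture; sub-confluent cultures are read at 96 h. Activity is fitted bidirectionally using DMSO as baseline.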

[20] = TOX21_p53_BLA_p2_viability: Viability Assessment in the Tox21 HCT-116 p53 Agonism Beta-lactamase Assay, Phase 2 (AID 2283591; active means hit-call score of the fitted dose curve at least 0.9, where 1 is the maximum;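 further: compound exposure lasted 16 h at 37 °C; actives lower the ATP signal meaning cytotoxicity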)
Summary of the method: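 HCT116 p53-bla cells, 4000/well, dosed after 5 h plating (217-fold dilution of DMSO stocks) and incubated 16 h at 37C. Viability taken as cellular ATP by CellTiter-Glo luminescence after 30 min RT; signal loss marks cytotoxicity.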

[21] = biological target: Cellular tumor antigen p53 (Homo sapiens) (UniProt P04637); test: TOX21_p53_BLA_p2_ratio: Tox21 HCT-116 p53 Agonism Beta-lactamase Assay, Ratio, Phase 2 (AID 2283592; active means hit-call score of the fitted dose curve at least 0.9, where 1 is the maximum)
Summary of the method: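 HCT-116 cells with p53-responsive beta-lactamase reporter, 4000 cells/well, preincubated 5 h, then compound in DMSO (217-fold dilution) for 16 h at 37C. CCF4-AM substrate 2 h at room temperature; 460/530 nm emission ratio fitted upward versus DMSO.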

[22] = TOX21_p53_BLA_p3_viability: Viability Assessment in the Tox21 HCT-116 p53 Agonism Beta-lactamase Assay, Phase 3 (AID 2283593; active means hit-call score of the fitted dose curve at least 0.9, where 1 is the maximum;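 further: cells exposed to compound for 16 h before reading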)
Summary of the method: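 HCT116 cells, 4000/well, dosed 5 h after plating by pin transfer (217-fold dilution from DMSO stock) and incubated 16 h at 37C, 5% CO2. Viability read as ATP luminescence with CellTiter-Glo after 30 min at room temperature.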

[23] = biological target: Cellular tumor antigen p53 (Homo sapiens) (UniProt P04637); test: TOX21_p53_BLA_p3_ratio: Tox21 HCT-116 p53 Agonism Beta-lactamase Assay, Ratio, Phase 3 (AID 2283596; active means hit-call score of the fitted dose curve at least 0.9, where 1 is the maximum)
Summary of the method: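 HCT116 p53-bla cells (4000/well) given compound in DMSO (217-fold dilution) after 5 h, incubated 16 h at 37C. CCF4-AM substrate 2 h at room temperature; 460/530 nm emission ratio, gain fitted against DMSO.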

[24] = TOX21_p53_BLA_p4_viability: Viability Assessment in the Tox21 HCT-116 p53 Agonism Beta-lactamase Assay, Phase 4 (AID 2283597; active means hit-call score of the fitted dose curve at least 0.9, where 1 is the maximum;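 further: hits lower the luminescence signal meaning cytotoxicity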)
Summary of the method: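 HCT-116 p53-bla cells, 4000/well, dosed after 5 h attachment and incubated 16 h at 37 °C, 5% CO2. Viability from CellTiter-Glo ATP luminescence after 30 min at room temperature, taken after the beta-lactamase read; loss of signal indicates cytotoxicity.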

[25] = biological target: Cellular tumor antigen p53 (Homo sapiens) (UniProt P04637); test: TOX21_p53_BLA_p5_ratio: Tox21 HCT-116 p53 Agonism Beta-lactamase Assay, Ratio, Phase 5 (AID 2283599; active means hit-call score of the fitted dose curve at least 0.9, where 1 is the maximum)
Summary of the method: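 HCT-116 p53-bla cells (4000/well) plated 5 h, dosed with compound (217-fold DMSO dilution) for 16 h at 37 C; CCF4-AM substrate 2 h at room temperature. Activity is the 460/530 nm emission ratio (405 nm excitation), fitted in gain-of-signal direction versus DMSO.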

[26] = biological target: Cellular tumor antigen p53 (Homo sapiens) (UniProt P04637); test: TOX21_p53_BLA_p4_ratio: Tox21 HCT-116 p53 Agonism Beta-lactamase Assay, Ratio, Phase 4 (AID 2283601; active means hit-call score of the fitted dose curve at least 0.9, where 1 is the maximum)
Summary of the method: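 HCT-116 p53 beta-lactamase reporter cells (4000/well) preincubated 5 h, then compound (217-fold dilution of DMSO stock) for 16 h at 37C. CCF4-AM substrate added 2 h at room temperature; 460/530 nm emission ratio fitted upward versus DMSO.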

[27] = CCTE_Shafer_MEA_acute_spike_number: CCTE's Neural Acute Assay for Total Number of Spikes, Shafer Lab (AID 2284008);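 further: curve fitted for decrease in spike count so AC50 reflects inhibitors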
Summary of the method: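 Rat primary cortical neurons on 48-well MEA plates, DIV 13 or 15, at 37 C. 40 min baseline then 40 min with compound (0.03-40 uM); spikes detected at 8x rms noise, expressed as percent change from baseline.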

Measured: AC50

Sequence of Cellular tumor antigen p53 (Homo sapiens) (P04637 whole entry, looked up): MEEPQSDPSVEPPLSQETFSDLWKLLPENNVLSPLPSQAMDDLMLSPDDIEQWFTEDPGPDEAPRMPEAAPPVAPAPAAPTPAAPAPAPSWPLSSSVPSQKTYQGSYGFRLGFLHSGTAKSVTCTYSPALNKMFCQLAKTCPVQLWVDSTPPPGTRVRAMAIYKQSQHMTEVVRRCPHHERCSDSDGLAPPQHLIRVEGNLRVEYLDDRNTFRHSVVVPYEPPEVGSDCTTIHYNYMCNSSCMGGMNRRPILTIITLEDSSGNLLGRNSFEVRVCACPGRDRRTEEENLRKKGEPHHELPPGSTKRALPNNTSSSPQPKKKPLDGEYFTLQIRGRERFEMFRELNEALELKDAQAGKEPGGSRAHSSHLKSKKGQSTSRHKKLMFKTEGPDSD
Sequence of E-selectin (Homo sapiens) (P16581 whole entry, looked up): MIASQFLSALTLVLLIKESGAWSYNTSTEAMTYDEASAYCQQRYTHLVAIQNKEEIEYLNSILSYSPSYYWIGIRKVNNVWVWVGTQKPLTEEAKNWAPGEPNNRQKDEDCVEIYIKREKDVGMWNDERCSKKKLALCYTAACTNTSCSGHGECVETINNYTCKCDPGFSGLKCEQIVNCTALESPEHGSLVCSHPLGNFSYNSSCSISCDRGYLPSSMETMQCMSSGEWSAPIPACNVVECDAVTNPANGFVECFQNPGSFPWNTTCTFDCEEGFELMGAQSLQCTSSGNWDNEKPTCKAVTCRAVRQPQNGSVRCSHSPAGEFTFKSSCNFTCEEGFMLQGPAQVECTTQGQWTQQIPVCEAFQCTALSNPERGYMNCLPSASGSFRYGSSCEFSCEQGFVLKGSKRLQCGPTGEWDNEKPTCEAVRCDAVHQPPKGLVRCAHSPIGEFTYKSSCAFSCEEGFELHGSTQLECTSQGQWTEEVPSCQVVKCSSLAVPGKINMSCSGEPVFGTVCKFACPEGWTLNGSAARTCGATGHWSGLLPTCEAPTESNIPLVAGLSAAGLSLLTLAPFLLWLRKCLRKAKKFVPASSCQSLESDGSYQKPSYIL
Sequence of Tumor necrosis factor (Homo sapiens) (P01375 whole entry, looked up): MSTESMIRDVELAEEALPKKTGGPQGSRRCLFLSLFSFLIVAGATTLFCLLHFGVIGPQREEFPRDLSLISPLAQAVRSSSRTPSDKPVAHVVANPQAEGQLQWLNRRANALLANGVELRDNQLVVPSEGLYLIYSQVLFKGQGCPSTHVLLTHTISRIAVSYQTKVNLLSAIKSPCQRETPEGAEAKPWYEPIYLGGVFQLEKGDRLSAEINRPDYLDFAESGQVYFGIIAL

CCCC[N+](CCCC)(CCCC)CCCC
active: [27] 4.44 nM
inactive: all other assays above
